esBAF inh = SWI/SNF esBAF complex inhibition; AID 602393; reporter increase, % at 12.5 µM; mouse ES cells, Bmi1-luciferase knock-in reporter, 24 h; 100% = twice the neutral-well signal; hit rate 2% among 350,000; in the data active = activation above about 40%;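 also: 0% = median of the plate's neutral control wells and 100% = double that signal; a rise in the Bmi1 reporter signal indicates esBAF inhibition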
Wnt act = Wnt/beta-catenin pathway activation; Wnt/beta-catenin reporter cell assay, activator, plate reader; activation, % at 9.35 µM; hit rate 1.2% among 300,000; in the data active = activation above about 30%, passing the limit was not always enough;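 also: 0% = neutral control wells and 100% = positive control wells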
hcDAF12 agonist = activators of H. contortus DAF-12 nuclear receptor | HEK293 hcDAF-12 lit1-tk-luc reporter, luminescence; 0% DMSO, 100% Δ7-dafachronic acid | activation, % at 6.8 µM | hit rate 1.4% among 370,000;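 active = activation above the mean of all tested compounds plus 3 SD, cut at about 5.5% in these data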;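 also: 100% = response to 3 µM Δ7-dafachronic acid high control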
ssDAF12 agonist = activators of S. stercoralis DAF-12 nuclear receptor; activation, % at 6.8 µM; HEK293 ssDAF-12/GRIP1 lit1-tk-luc reporter, luminescence; % of 3 µM dafachronic acid response; hit rate 1% among 370,000; AID 652126;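 active = activation above the mean over all tested compounds plus 3 SD, cut at about 0.9% in these data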;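 also: 0% = DMSO-only wells and 100% = 3 µM delta7-dafachronic acid wells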
hgDAF-12 ag = activates the H. glycines DAF-12 receptor ligand-binding domain; HEK293 GAL4-hgDAF12 UAS-luciferase reporter, agonist luminescence; normalized to butyrate control; activation, % at 6.8 µM; hit rate 1.8% among 370,000; AID 687014;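 active = activation above a cutoff set at the mean of all screened compounds plus 3 SD, cut at about 10% in these data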;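 also: 0% = DMSO wells and 100% = sodium butyrate wells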
DAX1 inh = blocks DAX1 repression of SF-1 activated StAR promoter; HEK293T StAR-luciferase reporter, SF-1/DAX-1 repression relief; inhibition, % at 6.8 µM; hit rate 1.1% among 370,000; AID 652010;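 active = inhibition above the mean over all tested compounds plus 3 SD, cut at about 3.6% in these data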;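 also: 0% = DAX-1 cells with DMSO and 100% = cells lacking DAX-1 with DMSO; higher inhibition means more luminescence from relief of DAX-1 repression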
* = called active by the depositor. Compounds with a hit are over-represented: about 4.2% of the library has one in this group of screens.

Screening CN(C(=O)c1cccc(NC(=O)Cc2ccc(NC(=O)C3CCCN(C(=O)C4CCC4)C3)cc2)c1)C1CCC1 (stereo unspecified) returned esBAF inh 3, Wnt act -1, hcDAF12 agonist -2, ssDAF12 agonist 1.3*, hgDAF-12 ag -2 and DAX1 inh -1.
Screening COc1ccc(-c2csc(-c3ccc(O)cc3)n2)cc1 returned Wnt act 2, hcDAF12 agonist 2, ssDAF12 agonist 0, hgDAF-12 ag 13* and DAX1 inh -2.
COc1ccc(S(=O)(=O)Nc2ccc3c(c2)C(=O)N([C@@H](C)CO)C[C@@H](C)[C@H](CN(C)C(=O)C2CCCCC2)OCCCC[C@H](C)O3)cc1 was read as esBAF inh 7.
`O=C(NCCN1CCOCC1)c1cc(-c2ccc(F)cc2)on1` gave hcDAF12 agonist -1, ssDAF12 agonist -2, hgDAF-12 ag 7 and DAX1 inh -1.
`Cc1ccc(CN2CN(S(=O)(=O)c3cccs3)c3nc4ccccc4nc32)cc1` gave esBAF inh 70*, hcDAF12 agonist 1, ssDAF12 agonist -1, hgDAF-12 ag 8 and DAX1 inh 0.
Screening O=Cc1ccc(N2Cc3ccccc3C2)cc1 returned esBAF inh 10, Wnt act 3, hcDAF12 agonist -4, ssDAF12 agonist -2, hgDAF-12 ag -2 and DAX1 inh -1.
For N#Cc1c(SCC(=O)Nc2ccccc2)nsc1SCC(=O)Nc1ccccc1 the results were Wnt act -2, hcDAF12 agonist 2, ssDAF12 agonist 23*, hgDAF-12 ag 3 and DAX1 inh 0.
Screening Cn1c(O)c(C=Nc2ccc(Br)cc2)sc1=O returned Wnt act 60*, hcDAF12 agonist 2, ssDAF12 agonist -1, hgDAF-12 ag 5 and DAX1 inh 3.
For COc1ccc(-c2nc3ccccc3n2OCC(=O)O)cc1 the results were esBAF inh 25, Wnt act 16, hcDAF12 agonist 1, ssDAF12 agonist 0, hgDAF-12 ag 11* and DAX1 inh 2.
Screening C[C@H]1CN([C@@H](C)CO)S(=O)(=O)c2ccc(C3=CCCC3)cc2O[C@H]1CN(C)C(=O)CC1CC1 returned esBAF inh 11.
COc1cc(/C=C2/C(=N)N3N=C(CC(=O)N4CCOCC4)SC3=NC2=O)ccc1OC(C)c1ccccc1 (stereo unspecified) was read as esBAF inh -3, Wnt act 3, hcDAF12 agonist -1, ssDAF12 agonist 2.2*, hgDAF-12 ag 1 and DAX1 inh 1.
For C=CCn1c(SCC(=O)NCC)nnc1-c1cc2c(s1)CCC(CC)C2 (stereo unspecified) the results were esBAF inh 46*, Wnt act -3, hcDAF12 agonist -2, ssDAF12 agonist -1, hgDAF-12 ag 3 and DAX1 inh 1.
C[C@@H]1CN([C@@H](C)CO)C(=O)c2cccc(NC(=O)c3cnccn3)c2O[C@H]1CN(C)S(=O)(=O)c1ccc(Cl)cc1 was read as esBAF inh -3.
For COc1ccc(NC(=O)N2CCc3ccccc3C2)cc1OC the results were esBAF inh 9, Wnt act 0, hcDAF12 agonist -1, ssDAF12 agonist -1, hgDAF-12 ag 2 and DAX1 inh -1.
Screening Cc1ccc(OCC(=O)Nc2cccc(C)n2)c(C)c1 returned esBAF inh -8, Wnt act inconclusive, hcDAF12 agonist 4, ssDAF12 agonist 0, hgDAF-12 ag 11* and DAX1 inh 3.
Screening O=C(CSCc1cccc(Br)c1)N=Nc1c(O)[nH]c2ccccc12 returned Wnt act 0, hcDAF12 agonist 2, ssDAF12 agonist -1, hgDAF-12 ag 1 and DAX1 inh -1.
O=C(C[C@@H]1C=C[C@H](NC(=O)c2ccc(F)cc2)[C@@H](CO)O1)NCCc1ccccc1 was read as esBAF inh -1.
For N=C1/C(=C/c2ccc(OCc3ccccc3)cc2)C(=O)N=C2SC(CC(=O)N3CCOCC3)=NN12 the results were esBAF inh 42*, Wnt act 3, hcDAF12 agonist 2, ssDAF12 agonist 0, hgDAF-12 ag 4 and DAX1 inh 0.
C[C@@H]1CN([C@H](C)CO)S(=O)(=O)c2ccc(C#CC3CCCC3)cc2O[C@H]1CN(C)Cc1cccnc1 was read as esBAF inh -1.
Screening CCOC(=O)CN1C(=O)S/C(=C/c2cc(C)n(-c3ccccn3)c2C)C1=O returned esBAF inh 45*, hcDAF12 agonist 2, ssDAF12 agonist -1, hgDAF-12 ag 5 and DAX1 inh 1.
For O=C(CN1CCOCC1)NCC[C@@H]1CC[C@@H](NC(=O)c2ccc3c(c2)OCO3)[C@@H](CO)O1 the results were esBAF inh 2.
For O=C(/C=C/c1ccccc1)Nc1cccc(C(=O)NC2CC2)c1 the results were esBAF inh 39, Wnt act 18, hcDAF12 agonist 1, ssDAF12 agonist 0, hgDAF-12 ag 9 and DAX1 inh 3.8*.
CC(=Nc1ccc(O)cc1)c1sc2ccccc2c1O was read as hcDAF12 agonist 5, ssDAF12 agonist 0, hgDAF-12 ag 12* and DAX1 inh 0.
For CN1CCc2c(sc3nc(SCC(N)=O)n(-c4ccc(Cl)cc4)c(=O)c23)C1 the results were esBAF inh -15, Wnt act 2, hcDAF12 agonist 4, ssDAF12 agonist 1, hgDAF-12 ag 2 and DAX1 inh -1.
Screening CC(C)N1CCc2c(sc(NC(=O)c3nc4ccccc4s3)c2C(N)=O)C1 returned Wnt act 0, hcDAF12 agonist -3, ssDAF12 agonist -1, hgDAF-12 ag -9 and DAX1 inh -3.
Cn1c(/C(C#N)=C(\O)c2cc(Cl)sc2Cl)nc2ccccc21 was read as esBAF inh 10, Wnt act -1, hcDAF12 agonist 3, ssDAF12 agonist -1, hgDAF-12 ag 2 and DAX1 inh 3.
For COc1ccccc1OCc1ccc(C(=O)Nc2ccccc2)cc1 the results were esBAF inh 79*, Wnt act 29, hcDAF12 agonist -1, ssDAF12 agonist -1, hgDAF-12 ag 9 and DAX1 inh 0.
`Nc1ncccc1OCc1ccc(Br)cc1` gave Wnt act 6, hcDAF12 agonist -1, ssDAF12 agonist -2, hgDAF-12 ag 11* and DAX1 inh 0.
For Oc1ccc(Cl)cc1C=Nc1ccc(Br)cc1 the results were Wnt act -2, hcDAF12 agonist 1, ssDAF12 agonist -1, hgDAF-12 ag -3 and DAX1 inh 1.
For O=C(Nc1ccc2c(c1)OCO2)Nc1cnccn1 the results were esBAF inh inconclusive, hcDAF12 agonist 0, ssDAF12 agonist -1, hgDAF-12 ag 6 and DAX1 inh 0.
Screening CC(C)NC(=O)N(C)C[C@@H]1Oc2c(NC(=O)c3ccncc3)cccc2C(=O)N([C@@H](C)CO)C[C@@H]1C returned esBAF inh -1.
For CCn1c(CC(=O)Nc2ccc(Cl)cc2)nnc1SCC(=O)N1CCOCC1 the results were esBAF inh -1, Wnt act -2, hcDAF12 agonist 0, ssDAF12 agonist -1, hgDAF-12 ag 0 and DAX1 inh 1.

Bioassay records deposited in PubChem BioAssay by several laboratories.
